Measured values published in PubChem BioAssay AID2280 (The Scripps Research Institute Molecular Screening Center, 2010).
Hit rate of the full screen: of about 320,000 compounds, about 1,400 (0.44%) were called active.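 Rule for the calls: active = percent inhibition above a per-plate cutoff, the plate mean of test compounds plus 3 SD (cut at about 30% in these data); inactive = the rest.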 Many of the other results were omitted from the sample, so actives are more common in it than they were.

These compounds were tested against Female germline-specific tumor suppressor gld-1 (Caenorhabditis elegans) (UniProt Q17339) (assay: GLD-1/TGE RNA complex disruptors, primary screen, biochemical, fluorescence polarization (AID 2280;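 note: 0% = DMSO wells with GLD-1 and probe and 100% = wells lacking GLD-1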)). Details: purified GLD-1 + fluorescein TGE RNA, at 5.96 µM, stronger effect = higher value.
Sequence of Female germline-specific tumor suppressor gld-1 (Caenorhabditis elegans) (Q17339 whole entry, looked up): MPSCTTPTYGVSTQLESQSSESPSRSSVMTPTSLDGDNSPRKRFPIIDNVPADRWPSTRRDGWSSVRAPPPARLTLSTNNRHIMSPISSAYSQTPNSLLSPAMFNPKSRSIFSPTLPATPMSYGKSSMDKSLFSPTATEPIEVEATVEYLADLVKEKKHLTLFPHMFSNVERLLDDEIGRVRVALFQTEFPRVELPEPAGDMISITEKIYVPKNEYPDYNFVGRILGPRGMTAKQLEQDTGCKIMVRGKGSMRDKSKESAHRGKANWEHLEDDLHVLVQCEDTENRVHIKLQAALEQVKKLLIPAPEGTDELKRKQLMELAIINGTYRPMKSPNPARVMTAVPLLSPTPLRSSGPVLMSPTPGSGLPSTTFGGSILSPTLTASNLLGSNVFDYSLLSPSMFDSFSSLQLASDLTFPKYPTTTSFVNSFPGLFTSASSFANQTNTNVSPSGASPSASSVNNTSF
For `Cc1nn(Cc2ccccc2)c(C)c1CNC(=O)c1ccc(F)c(S(=O)(=O)N2CCOCC2)c1`, the inhibition was 103% (active).
`O=C(Nc1ccccc1C(=O)O)c1ccc(N2C(=O)C3CC=CCC3C2=O)cc1` (stereo not given) was tested, and the inhibition was 3.32% (inactive).
For `O=C(NCCc1ccccc1)C1CCN(S(=O)(=O)c2ccc(Br)s2)CC1`, the inhibition was 4.67% (inactive).
In the case of `CSc1ccc(S(=O)(=O)Nc2cccc(F)c2)cc1`, the inhibition was 11.1% (inactive).
With `CCCC1OC23CCCCC2C(C#N)(C#N)C1(C#N)C(=N)O3` (stereo not given) the inhibition was 63.5% (active).
`CCN1/C(=C\c2ccc3ccccc3[n+]2CC)Sc2cc(C)ccc21` was tested, and the inhibition was 61.6% (active).
For `Cc1ccc(NC(=S)NC(=O)c2ccc(-c3ccccc3)cc2)cc1`, the inhibition was -3.26% (inactive).
For `COc1cccc(NC(=O)NCCN2CCCCC2)c1`, the inhibition was 11.7% (inactive).
`CSCCC(NS(=O)(=O)c1ccc2c(c1)oc(=O)n2C)C(=O)NCc1ccccc1` (stereo not given) was tested, and the inhibition was 4.5% (inactive).
`Cc1nn(C(=O)c2ccoc2C)c(N)c1-c1ccccc1` was tested, and the inhibition was 126% (active).
In the case of `COc1ccc(NC(=O)C(C)SCc2ccccc2)cc1` (stereo not given), the inhibition was 4.3% (inactive).
`O=C(OCC1OC(Oc2ccc(O)cc2)C(O)C(O)C1O)c1ccccc1` (stereo not given) was tested, and the inhibition was 2.13% (inactive).
`Nc1nonc1-c1nc2ccccc2n1Cc1ccc(F)cc1` was tested, and the inhibition was 1.28% (inactive).
`CC(=O)c1nnn(-c2ccc(Cl)cc2C#N)c1C` was tested, and the inhibition was 2.27% (inactive).
For `O=C(O)CCn1c(Cc2ccccc2)nc2ccccc21`, the inhibition was -2.47% (inactive).
For `CC(C)(C)NC(=O)CN1CCC(NC(=O)C23CC4CC(CC(C4)C2)C3)CC1`, the inhibition was -2.46% (inactive).
For `CCOCCOCCC(C(=O)O)P(=O)(c1ccccc1)c1ccccc1` (stereo not given), the inhibition was 6.44% (inactive).
With `COc1ccc(Cl)cc1NC(=O)C(C)N1CCc2ccccc21` (stereo not given) the inhibition was -0.08% (inactive).
With `C=CCSc1nnc2c(n1)-c1cccc3cccc-2c13` the inhibition was -2.48% (inactive).
`COc1cccc(NC(=O)CN(C)CC(=O)c2c(N)n(Cc3ccccc3)c(=O)n(C)c2=O)c1` was tested, and the inhibition was 3.38% (inactive).
With `CC(C)OC(=O)CN1C(=O)C(=O)c2ccccc21` the inhibition was -0.34% (inactive).
`CCOc1cc(C2C(C(=O)OC)=CN(C3CCCC3)C=C2C(=O)OC)cc(Br)c1O` was tested, and the inhibition was 44.7% (active).
For `N/C(=N\OC(=O)CCn1cccc(C(F)(F)F)c1=O)c1ccc(OC(F)(F)F)cc1`, the inhibition was -1.66% (inactive).
In the case of `CC(C)OC(=O)C(C#N)c1nc2ccccc2nc1N1CCN(Cc2ccccc2)CC1` (stereo not given), the inhibition was 6.85% (inactive).
`CC(c1cccnc1)N(CCN(C)C)C(=O)Nc1ccc(Cl)c(Cl)c1` (stereo not given) was tested, and the inhibition was -1.61% (inactive).
For `CNS(=O)(=O)c1ccc(NC(=O)C2CC(=O)N(c3ccc(Cl)cc3)C2)cc1` (stereo not given), the inhibition was 1.34% (inactive).
In the case of `COc1ccccc1C(=O)NCCC(=O)NCC(c1ccco1)N1CCCCC1` (stereo not given), the inhibition was 3.67% (inactive).
For `CCOc1ccc(NC(=O)CSc2ncnc3c2sc2ccccc23)cc1`, the inhibition was 7.48% (inactive).
`COc1cc(/C=C2\Oc3ccc(C#Cc4ccc(O)cc4)cc3C2=O)cc(OC)c1` was tested, and the inhibition was -7.59% (inactive).
For `CCn1c(SCc2ccccc2)nc2cc(OC)c(OC)cc2c1=O`, the inhibition was -3.64% (inactive).
For `Cc1ccc(CNC(=O)c2cccc3c2C(=O)c2ccc(N4CCC(C)CC4)cc2S3(=O)=O)cc1`, the inhibition was 124% (active).
`CN(Cc1ccc(F)cc1)C(=O)CN1C(=O)c2ccccc2S1(=O)=O` was tested, and the inhibition was -0.45% (inactive).
For `CNC(=O)c1[nH]cnc1C(=O)N[C@@H](CC(C)C)C(=O)OCc1ccccc1`, the inhibition was 10.1% (inactive).
For `CCOC(=O)c1cnc2nc(SCc3ccccc3Cl)[nH]n2c1=O`, the inhibition was -4.26% (inactive).
`CCOC(=O)c1cc2n(c1N)-c1ccccc1C2=O` was tested, and the inhibition was 117% (active).
With `O=C(NCc1cccs1)C(=O)NCC1OCCCN1S(=O)(=O)c1ccc(F)cc1` (stereo not given) the inhibition was 1.56% (inactive).
For `C=CCOc1cccc(C2C(C(=O)c3ccc(C)o3)=C(O)C(=O)N2c2nnc(C)s2)c1` (stereo not given), the inhibition was 91.3% (active).
With `O=C(O)c1cc(Cl)c(Cl)cc1C(=O)Nc1cccc2ncccc12` the inhibition was 7.15% (inactive).
With `CC(C)c1ccc(C2C(C(=O)c3ccco3)=C(O)C(=O)N2CC2CCCO2)cc1` (stereo not given) the inhibition was 4.96% (inactive).
With `Cc1ccc(Cn2nnc3c(=O)[nH]c(C4CCN(S(=O)(=O)/C=C/c5ccccc5)CC4)nc32)cc1` the inhibition was 1.59% (inactive).
With `O=C(COC(=O)c1ccc(F)cc1)Nc1ccc2c(c1)OCO2` the inhibition was 0.03% (inactive).
In the case of `CC[N+](C)(CC)CCC[n+]1c(-c2ccccc2)c2cc(N)ccc2c2ccc(N)cc21`, the inhibition was 62.4% (active).
`C/C(=N\NC(=O)c1ccoc1C)c1ccccc1O` was tested, and the inhibition was 2.44% (inactive).
In the case of `CCCCC1=CC2=CC(=O)C(C)(OC(=O)CC)C(=O)C2=CN1CCCOC(C)C` (stereo not given), the inhibition was 22.9% (inactive).
`O=C(C1=C(O)C(=O)N(CCOCCO)C1c1ccccn1)c1cccs1` (stereo not given) was tested, and the inhibition was 5.95% (inactive).
For `COC1=C(N2CCOCC2)C(=O)c2ccccc2C1=O`, the inhibition was 5.26% (inactive).
For `CCCOc1ccc(N2C(=O)CC(N(CCc3ccc(S(N)(=O)=O)cc3)C(C)=O)C2=O)cc1` (stereo not given), the inhibition was -1.23% (inactive).
In the case of `Cc1cccc(N2C(=O)SC(SC(=Nc3ccccc3)Nc3ccccc3)C2=O)c1` (stereo not given), the inhibition was 10.3% (inactive).
In the case of `Cc1cccc(-n2ncc3c(=O)[nH]c(SCC(=O)Nc4cc(C)on4)nc32)c1`, the inhibition was 2.41% (inactive).
In the case of `COC(=O)c1cn(C)c2ccc(S(=O)(=O)N3CC(C)CC(C)C3)cc2c1=O` (stereo not given), the inhibition was 3.86% (inactive).
In the case of `COC(=O)CCCC1=CC2=CC(=O)C(C)(OC(=O)c3cccs3)C(=O)C2=CN1c1cccc(C#N)c1` (stereo not given), the inhibition was 38.1% (active).
In the case of `C=CCN1C=C2C(=O)C(C)(OC(=O)CCc3ccccc3)C(=O)C=C2C=C1c1ccc(C#N)cc1` (stereo not given), the inhibition was 18.7% (inactive).
With `COc1ccccc1-n1c(SCC(=O)Nc2cccc(C(=O)O)c2)nnc1-c1ccccc1O` the inhibition was 6.18% (inactive).
In the case of `COc1ccc(C(C)=O)cc1COC(=O)Cn1cnc2ccccc2c1=O`, the inhibition was -1.6% (inactive).
For `COc1ccc(NC(=O)CN(C)C(=O)c2cc(-c3ccc(C)o3)nc3ccccc23)cc1`, the inhibition was 1.85% (inactive).
With `COc1cccc(-c2nc(CS(=O)CC(=O)NCc3ccc(F)cc3)c(C)o2)c1` (stereo not given) the inhibition was -0.05% (inactive).
`CN1C(=O)c2cccc3c(N)ccc(c23)C1=O` was tested, and the inhibition was 198% (active).
For `O=C(COC(=O)Cn1cnc2ccccc21)Nc1cccc2c1C(=O)c1ccccc1C2=O`, the inhibition was 78.6% (active).
With `C[C@H](CO)N1C[C@H](C)[C@@H](CN(C)Cc2ccc(-c3ccccc3)cc2)Oc2ccc(NC(=O)Cn3cnnn3)cc2C1=O` the inhibition was 2.45% (inactive).
`CC(C)c1nc2sc3c(c2c(=O)n1N)CC(C)(C)OC3` was tested, and the inhibition was 2.68% (inactive).
For `Cc1[nH]c2ccccc2c1CCN(Cc1cccs1)C(=S)NC(C)(C)C`, the inhibition was 5.63% (inactive).
`O=C1NCCn2nc3ccccc3c21` was tested, and the inhibition was -0.55% (inactive).
For `CCN1CCC2(CCN(Cc3cn[nH]c3-c3ccc(OC)c(F)c3)C2)C1` (stereo not given), the inhibition was 6.39% (inactive).
For `CSc1c(SCc2ccccc2)cnn(Cc2ccccc2)c1=O`, the inhibition was 140% (active).
For `O=C(NCc1ccccn1)c1ccc2nc(-c3ccco3)c(-c3ccco3)nc2c1`, the inhibition was 20.3% (inactive).
`COc1ccccc1C(=O)N(C1=NC(C)CS1)c1ccc(Cl)cc1` (stereo not given) was tested, and the inhibition was 5.47% (inactive).
`O=C(COC(=O)c1cc[n+]([O-])cc1)Nc1ccc(Cl)c(C(F)(F)F)c1` was tested, and the inhibition was 8.04% (inactive).
With `COc1ccc2c(CC(=O)N3CCc4cc(OC)c(OC)cc4C3)coc2c1` the inhibition was 5.21% (inactive).
In the case of `Cc1ccc(S(=O)(=O)N2CCC3(CC2)OCCO3)c(C)c1`, the inhibition was -2.29% (inactive).
For `COc1cc(OC)cc(-c2c(C#Cc3ccsc3)c3cc(-c4ccc(OC)cc4F)ccc3n2C)c1`, the inhibition was -36.1% (inactive).
In the case of `COC(=O)c1cc(CNC(=O)CC(C)c2ccccc2)ccc1OC` (stereo not given), the inhibition was 31.6% (active).
`CC(C)CCn1c(=O)c2c(nc3n2CCCN3Cc2ccccc2)n(C)c1=O` was tested, and the inhibition was 2.24% (inactive).
With `O=C1CN(C(=O)COC(=O)c2cnc(Cl)c(Cl)c2)c2ccccc2N1` the inhibition was 6.14% (inactive).
For `CCNS(=O)(=O)c1ccc(CCC(=O)N2CCN(c3cc(Cl)ccc3C)CC2)cc1`, the inhibition was 1.35% (inactive).
With `COc1ccccc1C1CCN(c2ccc([N+](=O)[O-])cn2)CC1` the inhibition was 3.13% (inactive).
In the case of `O=C(c1ccc(F)c(S(=O)(=O)N2CCOCC2)c1)N(CCc1ccccc1)Cc1ccccc1`, the inhibition was 18.5% (inactive).
For `O=[N+]([O-])c1ccc(F)cc1Oc1nc(-c2cccnc2)nc2ccccc12`, the inhibition was -1.37% (inactive).
For `COc1ccc(C2C=C(c3ccc(Br)cc3)Nc3nc(NS(C)(=O)=O)nn32)cc1` (stereo not given), the inhibition was 155% (active).
`COc1ccc(N2C(=O)c3cccc4cccc(c34)C2=O)nn1` was tested, and the inhibition was 13.5% (inactive).
`CCCCNc1c(-c2cccc(Sc3ccc(OC)cc3)c2)nc2ccccn12` was tested, and the inhibition was 2.4% (inactive).
In the case of `Cc1ccc(CNC(=O)CC(NC(=O)c2ccccc2)c2ccccc2)cc1` (stereo not given), the inhibition was 6.67% (inactive).
With `CCOc1ccc2nc(N3CCCN(C(=O)Nc4ccccc4C)CC3)c(C#N)cc2c1` the inhibition was 42% (active).
With `CC(=O)N/C(=N/c1nc(C)cc(C)n1)Nc1ccc(F)cc1F` the inhibition was -1.91% (inactive).
`COC(=O)c1ccc(SCc2ccccc2)nc1` was tested, and the inhibition was -5.64% (inactive).
In the case of `CNC(=O)c1cccc2nc3ccccc3nc12`, the inhibition was 3% (inactive).
`Cc1ccc(C(=O)NCC(=O)OCC(=O)Nc2cccc(S(=O)(=O)N3CCCC3)c2)cc1C` was tested, and the inhibition was 7.23% (inactive).
With `COc1cc(C(=O)N2C(=O)c3cccc(N)c3C2=O)cc(OC)c1OC` the inhibition was 10.9% (inactive).
For `COc1ccc(C(=O)NCCNc2ccc([N+](=O)[O-])cn2)cc1`, the inhibition was 9.44% (inactive).
`CCCn1c(C2CCCN2c2nc(-c3ccc(OC)cc3)cs2)nc2ccccc21` (stereo not given) was tested, and the inhibition was 9.35% (inactive).
For `COc1cc(S(=O)(=O)N2CCN(C(=O)C3CC3)CC2)ccc1NC(C)=O`, the inhibition was 3.97% (inactive).
